# Assay results taken from PubChem BioAssay (NCI).
# Compounds without any hit were thinned out: in the full panel of roughly 83,000, 20% have a hit.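 In brief: 96-well plates, 48 h treatment, single concentration, percent growth endpoint.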 Unmarked numbers belong to inactive results. The source made the active and inactive calls. How the source made its calls: active means growth percent below 10; inactive means the rest.
# System: SNB-19 CNS
# Experiment: NCI-60 one-dose screen, 48 h (100 = growth as untreated, 0 = no growth, -100 = all killed)
# Settings: 10 µM
row,Compound,growth
1,CCCCCCCNc1nc(C=O)ncc1-c1ccc(C(F)(F)F)cc1,91.1%
2,CCCCCCN1CCN(Cc2ccc(N(CC)CC)cc2)C(=O)C1=O,74.4%
3,O=C(Nc1cccc(-n2cc(-c3ccncc3)c(-c3ccc(O)c(Cl)c3)n2)c1)Nc1ccc(Cl)c(Cl)c1,38.2%
4,S=C1SCC(c2ccccc2)S1 (stereo not given),97.8%
5,COc1cccc(C(=O)Nc2ccc(CN3CCc4nc5cc(OC)c(OC)cc5cc43)cc2)c1,69.7%
6,COc1ccc(-c2nn(-c3cccc(NC(=O)c4cc(C(F)(F)F)cc(C(F)(F)F)c4)c3)cc2-c2ccncc2)cc1Cl,90.8%
7,O=C(Nc1ccccc1)Nc1cccc(-n2cc(-c3ccncc3)c(-c3ccc(O)c(Cl)c3)n2)c1,77.2%
8,N#CCCN1C/C(=C/c2ccc(Cl)cc2)C(=O)/C(=C/c2ccc(Cl)cc2)C1,-28% (active)
9,COc1ccc(-c2nn(-c3cccc(NC(=O)c4cccc(C(F)(F)F)c4)c3)cc2-c2ccncc2)cc1Cl,79.6%
10,COc1ccc([N+](=O)[O-])c(C(=O)O)c1,103%
11,CN(C)CCN=c1nc2c(c(N)n1-c1ccccc1)c(=S)n(-c1ccccc1)c(=S)n2-c1ccccc1,26.1%
12,O=C(Nc1cccc(-n2cc(-c3ccncc3)c(-c3ccc(O)c(Cl)c3)n2)c1)c1cccc(C(F)(F)F)c1,69.7%
13,COc1cccc(NC(=O)c2sc3nc4c(cc3c2N)C(O)CCC4)c1 (stereo not given),49.5%
14,O=S(=O)(NCCCNc1nccc(-c2c(-c3ccc(F)cc3)nc3sccn23)n1)c1ccc2ccccc2c1,82.4%
15,COc1ccc(-c2nn(-c3cccc(NC(=O)Nc4cccc(C(F)(F)F)c4)c3)cc2-c2ccncc2)cc1Cl,37.1%
16,COc1ccc(-c2nn(-c3cccc(NC(=O)c4ccc(Cl)c(Cl)c4)c3)cc2-c2ccncc2)cc1Cl,87.1%
17,Cc1c(Cl)cccc1NC(=O)c1sc2nc3c(cc2c1N)C(=O)CCC3,45.4%
18,COc1cc(/C=C/C(=O)c2ccc(Cl)cc2)ccc1OS(=O)(=O)c1ccc(C)cc1,98.5%

row,Compound,growth
1,O=C(N/N=C/c1cc2ccccc2c2ccccc12)c1cc(O)c(O)c(O)c1,50.6%
2,COc1ccc(-c2nn(-c3cccc(NC(=O)c4ccc(N5CCOCC5)c(C(F)(F)F)c4)c3)cc2-c2ccncc2)cc1Cl,81.4%
3,COc1ccc(-c2cc(/C=C/C(=O)c3cc(OC)c(OC)c(OC)c3)[nH]n2)cc1OC,25.5%
4,CC1=C(N2CCOCC2)C(N2CCOCC2)=C(C)C(=O)C1=O,103%
5,Cc1ccc(C)c(C(O)(c2cc(C)ccc2C)C2(O)CCCCC2)c1,98.8%
6,COc1ccc(-c2nn(-c3cccc(NC(=O)c4ccc5c(c4)OCCO5)c3)cc2-c2ccncc2)cc1Cl,70.8%
7,Cc1ncc(-c2ccoc2)c(NC2CCCCCC2)n1,105%
8,O=S(=O)(NCCNc1nccc(-c2c(-c3ccc(F)cc3)nc3sccn23)n1)c1ccc2ccccc2c1,105%
9,COc1ccc2c(c1)nc(N)c1c3cccnc3cn21,35.9%
10,O=C(Nc1cccc(-n2cc(-c3ccncc3)c(-c3ccc(O)c(Cl)c3)n2)c1)c1ccc(Cl)c(Cl)c1,72.8%
11,CCN1CCCC1CNC(=O)c1ncc(-c2ccc(C(F)(F)F)cc2)c(NC2CCCCCC2)n1 (stereo not given),85.2%
12,Clc1ccc(-c2cn(-c3ccccc3)c(-c3ccccc3)n2)c(Cl)c1,43.7%
13,CCCCCCCCCCCCCCCC(=O)OC1[C@@H](OC(=O)CCCCCCCCCCCCCCC)[C@@H](C(=O)N[C@@H](CCCCN)C(=O)OC)O[C@H]1n1cnc2c(=O)[nH]c(NC(=O)C(C)C)nc21 (stereo not given in full),93.5%
14,O=c1oc2cc(OS(=O)(=O)c3ccccc3)ccc2c2c1CCCCC2,77%
15,O=C1Nc2ccccc2C1=NC1CCCCC1,111%
16,O=C(Nc1cccc(-n2cc(-c3ccncc3)c(-c3ccc(O)c(Cl)c3)n2)c1)c1ccc(N2CCOCC2)c(C(F)(F)F)c1,67.9%
17,O=C(Nc1ccc(OS(=O)(=O)c2ccccc2)cc1)C12CC3CC(CC(C3)C1)C2,71.8%
